Compound activity from PubChem BioAssay.
PNC assembly inh – blocks assembly of the perinucleolar compartment. activity change (PNC), negative = inhibition, % at 10 µM. AID 2417. PC3M PTB-GFP, PNC prevalence imaging, 16 h; hits give low values. actives 3.1% (n = 140,000);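 active = readout at or below -70, meaning at least 70% loss of cells showing the perinucleolar compartment, a nuclear body marking cancer cells; inconclusive = readout between -30 and a set limit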
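Read-out is percentage of cells bearing a perinucleolar compartment, from automated 20x imaging of fixed, Hoechst-stained PC3M PTB-GFP cells. Cells were seeded 4 h, then exposed 16 h to compound (23 nl of library stock) in duplicate plates.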
HTT ATP protect – cytoprotection in Huntington HTT-Q103 PC12 cell model; actives 0.14% (n = 230,000); PC12 HTT-Q103 induced, cytoprotection, ATP luminescence, 40 h; AID 1471; Potency, µM (titrated, usually from 56.4 µM), usual class: activators; also: nearly all actives have a fitted effect of over 45% in size
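Stable PC12 Q103-GFP cells in serum-supplemented, phenol red-free DMEM; induction by tebufenozide at 100 nM final; compound dose series; cell viability quantified luminescently from ATP.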
IMPase cell inh – membrane-permeable compound that blocks inositol monophosphatase | P97697 | CHO-M1 cells, IP1 accumulation, HTRF TR-FRET ratio | inhibition (IP1 accumulation), % at 46.1 µM | 120,000 tested, under 10 active | AID 901; active = well fitted curve in the direction sought with a large enough effect in the signal ratio, not every such curve was filed as active; inconclusive = small, poorly fitted or top-dose-only effect, or a change in a side signal; inactive = no such curve, though single readings can be large or run the other way; the % refers to the signal ratio;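 also: cells stimulated with carbachol in lithium chloride buffer; higher means more IMPase inhibition seen as more IP1 and lower FRET ratio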
Target sequence (P97697 whole entry, looked up): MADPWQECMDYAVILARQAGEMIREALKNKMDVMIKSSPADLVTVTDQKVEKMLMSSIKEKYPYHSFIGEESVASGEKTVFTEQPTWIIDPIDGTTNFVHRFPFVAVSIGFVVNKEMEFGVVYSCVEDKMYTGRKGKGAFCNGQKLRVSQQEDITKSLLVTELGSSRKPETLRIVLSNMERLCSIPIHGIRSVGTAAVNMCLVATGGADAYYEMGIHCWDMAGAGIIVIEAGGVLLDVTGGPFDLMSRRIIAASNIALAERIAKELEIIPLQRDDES
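The IP-One HTRF competitive assay in carbachol-stimulated CHO-M1 cells quantifies cellular IP1. Compounds spanned up to 46 uM final, and activity is expressed as AC50 from concentration-response fits of the ratio and donor data.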
ALOX12 inhib – blocks human 12-lipoxygenase activity; P18054; purified 12-hLO, xylenol orange hydroperoxide absorbance; Potency, µM (highest dose often 57.1 µM), most hits filed as inhibitors; actives 0.12% (n = 150,000); also: nearly all actives have a fitted effect of over 55% in size
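Xylenol orange chromogenic assay: hydroperoxide from 12hLO oxidises Fe(II), giving red-shifted Fe(III)-XO absorbance. Conditions: 150 nM enzyme, 40 uM arachidonic acid, 25 mM Hepes pH 7.0, 0.01% Triton X-100, 30 min, room temperature.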
HttQ103 aggreg – reduces HttQ103-GFP aggregates in PC12 cells; Potency, µM (highest dose often 46.1 µM), most hits filed as inhibitors; actives 1.1% (n = 220,000); AID 1688; PC12 HttQ103-GFP aggregates, Acumen cytometry, 40 h; also: nearly all actives have a fitted effect of over 60% in size
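Huntingtin Q103 exon 1–GFP aggregates in induced PC12 cells (100 nM tebufenozide) were quantified by cytometry from lysates, with compounds dosed in titration.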
NPSR antag – neuropeptide S receptor (human) antagonism, cAMP; Q6W5P4; CHO-NPSR cells, cAMP TR-FRET, antagonist mode; Potency, µM (highest dose often 38.3 µM), hits mostly inhibitors; actives 1% (n = 220,000); AID 1461; also: nearly all actives have a fitted effect of over 50% in size
Target sequence (Q6W5P4 whole entry, looked up): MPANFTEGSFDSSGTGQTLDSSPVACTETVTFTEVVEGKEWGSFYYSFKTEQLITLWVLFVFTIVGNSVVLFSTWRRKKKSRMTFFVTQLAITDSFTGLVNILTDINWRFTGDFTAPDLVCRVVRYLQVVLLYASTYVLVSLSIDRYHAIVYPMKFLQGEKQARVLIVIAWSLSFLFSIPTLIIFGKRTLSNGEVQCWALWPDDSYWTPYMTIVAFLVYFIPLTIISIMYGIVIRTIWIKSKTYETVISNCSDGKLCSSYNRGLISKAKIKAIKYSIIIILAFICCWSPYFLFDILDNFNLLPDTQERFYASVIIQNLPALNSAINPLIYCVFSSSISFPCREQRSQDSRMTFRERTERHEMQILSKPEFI
Each line names hits and unclear results; the compound was inactive in the other large screens. Shown are actives, neighbours in structure and some others; about 3.3% of the full set was active somewhere. Unless noted, calls follow the shape of the dose curve; as a rule, active = well fitted curve in the direction sought with a large enough effect; inconclusive = small, poorly fitted or top-dose-only effect, or another doubt; inactive = no such curve, though single readings can be large; an effect the other way counts as inactive or inconclusive.

CN1CCN(c2ccc(S(=O)(=O)N3CCCCC3)cn2)CC1	PNC assembly inh -83, HTT ATP protect inconclusive
Cc1occc1C(=O)Nc1ccc(S(=O)(=O)N2CCCC2)cc1	HttQ103 aggreg 4µM
O=C(CCNC(=O)c1ccccc1)OCC(=O)c1ccccc1	none (no result: PNC assembly inh, HTT ATP protect, IMPase cell inh, ALOX12 inhib)
CCC(=O)Nc1ccc(S(=O)(=O)N2CCOCC2)cc1	PNC assembly inh -80
CCCNC(=O)c1c(N)n(-c2ccc3c(c2)OCO3)c2nc3ccccc3nc12	none
Cc1ccc2c(c1)Oc1ccc(NC(=O)CCl)cc1C(=O)N2	HttQ103 aggreg 25µM (no result: PNC assembly inh, IMPase cell inh, ALOX12 inhib)
COc1ccc(C2C3=C(Nc4ncnn42)c2ccccc2CC3)cc1OC (stereo not drawn)	HttQ103 aggreg inconclusive
O=C(Nc1ccc2ccccc2c1)[C@@H]1C[C@H]1[C@@H](NP(=O)(c1ccccc1)c1ccccc1)c1ccccc1	PNC assembly inh -119 (no result: IMPase cell inh)
O=C(N/N=C/c1cc([N+](=O)[O-])ccc1O)C1CCCCC1	HttQ103 aggreg 10µM (no result: IMPase cell inh)
CC1(C)CC(CC(=O)NNc2nc(-c3ccccc3)cs2)C(=O)O1 (stereo not drawn)	PNC assembly inh -84 (no result: HTT ATP protect, IMPase cell inh)
CCOC(=O)N/N=C1/C[C@@H](O)[C@@H](O)[C@@H]2[C@@H]3C(=O)N(C(C)(C)C)C(=O)[C@H]3CC[C@@H]12	none (no result: PNC assembly inh, IMPase cell inh, ALOX12 inhib, HttQ103 aggreg, NPSR antag)
CCN(CC)CC(=O)N1c2ccccc2Sc2ccc(Cl)cc21	PNC assembly inh -100.0
Cc1cc(C)c(C)c(OCC(=O)Nc2ccc(S(=O)(=O)Nc3nc(C)cc(C)n3)cc2)c1	none (no result: PNC assembly inh, HTT ATP protect, ALOX12 inhib, HttQ103 aggreg, NPSR antag)
O=C(Nc1ccc(-c2csc(-c3ccccc3)n2)cc1)c1ccccc1Cl	none
CCC1(C)Cc2c(sc3nn[nH]c(=O)c23)CO1 (stereo not drawn)	none
CCOC(=O)c1c(C(=O)OCC)c(C)n(N2C(=O)CSC2=S)c1C	HttQ103 aggreg 0.891µM
CSc1nc(N)c2ncn([C@@H]3O[C@@H](COP(=O)(O)OP(=O)(O)O)[C@@H](O)[C@H]3O)c2n1	none (no result: PNC assembly inh, HttQ103 aggreg, NPSR antag)
O=C(CSc1nnnn1-c1ccc(O)cc1)c1cc2ccccc2o1	none (no result: PNC assembly inh, IMPase cell inh, ALOX12 inhib)
CN1/C(=C\C=N\O)C(C)(C)c2ccccc21	none (no result: PNC assembly inh, IMPase cell inh, ALOX12 inhib)
COc1cccc(CC(=O)N2CCc3nc(-c4ccc(OC)cc4C)c4c(c3C2)CO[C@@H](c2ccccc2)C4)c1	none (no result: PNC assembly inh, IMPase cell inh, HttQ103 aggreg, NPSR antag)
CC1(C)Cc2c(sc3nn[nH]c(=O)c23)CO1	PNC assembly inh -85
COC(=O)[C@@H]1C[C@H]1[C@@H](NC(=O)OCc1ccccc1)c1ccccc1	none (no result: PNC assembly inh, IMPase cell inh, ALOX12 inhib, HttQ103 aggreg, NPSR antag)
O=C(NC1CS(=O)(=O)CC1NCc1ccco1)c1ccccc1 (stereo not drawn)	PNC assembly inh -96.0
Cc1cc(C(=O)N/N=C/c2cc(Cl)cc([N+](=O)[O-])c2O)c2ccccc2n1	PNC assembly inh inconclusive, HttQ103 aggreg 16µM (no result: IMPase cell inh)
O=C(NC1CCCC1)c1ccc(Br)o1	PNC assembly inh -85
O=C(Cc1c(Cl)cccc1Cl)NCCc1ccc(Cl)cc1	none (no result: IMPase cell inh)
CC(C)NS(=O)(=O)c1ccc(OCC(=O)N2CCN(c3ccccc3F)CC2)cc1	none (no result: PNC assembly inh, HTT ATP protect, ALOX12 inhib, HttQ103 aggreg, NPSR antag)
Cc1occc1C(=O)Nc1cccnc1	HttQ103 aggreg 22.4µM
CCOCCCNC(=O)C(C)NS(=O)(=O)c1ccc(C)cc1 (stereo not drawn)	PNC assembly inh -89.7
O=C(c1cccc(F)c1)N1CCC2(CCCN(c3ncccn3)C2)CC1	none (no result: PNC assembly inh, IMPase cell inh, HttQ103 aggreg, NPSR antag)
Cc1ccccc1Nc1ncnc2c1cnn2-c1ccccc1	HttQ103 aggreg inconclusive
Cc1cccc(NC(=O)C2C3C=CC(C4CC34)C2C(=O)O)c1 (stereo not drawn)	PNC assembly inh -119, NPSR antag inconclusive
O=C1CN(CC(=O)N2CCOCC2)c2ccccc2O1	PNC assembly inh -118, ALOX12 inhib inconclusive
O=P(O)(CCc1ccccc1)CN1CCCCC1	PNC assembly inh -82
CCC(=O)CC(NC(=O)OC)c1ccccc1 (stereo not drawn)	none (no result: PNC assembly inh, IMPase cell inh, ALOX12 inhib, HttQ103 aggreg, NPSR antag)
Oc1c(C(c2cccs2)N2CCN(c3ccccc3)CC2)ccc2cccnc12 (stereo not drawn)	PNC assembly inh inconclusive, ALOX12 inhib inconclusive, NPSR antag 16µM
O=C(CCl)NCc1c(Cl)cccc1-n1cccc1	PNC assembly inh inconclusive, HttQ103 aggreg 13µM
Cc1ccc(-c2nc(N/N=C/c3ccncc3)c3ccccc3n2)cc1	PNC assembly inh -83.3, HttQ103 aggreg inconclusive, NPSR antag inconclusive
